Columns and labels:
Assay in all cases: DAPPL (digital affinity profiling via proximity ligation, sequencing); 10 mM Tris-HCl pH 7.5, 50 mM NaCl, 1 mM DTT, 4% glycerol, room temperature, 30 min; GST-TFs on glutathione beads, 16-mer random dsDNA library, 0.1% formaldehyde crosslink after washing; high values mean tight binding
Settings in all cases: protein: recombinant; tags: N-terminal GST; dsDNA, one strand shown
[1] = biological target: T1, FEV (Homo sapiens, UniProt Q99581 1-238)
T1 sequence: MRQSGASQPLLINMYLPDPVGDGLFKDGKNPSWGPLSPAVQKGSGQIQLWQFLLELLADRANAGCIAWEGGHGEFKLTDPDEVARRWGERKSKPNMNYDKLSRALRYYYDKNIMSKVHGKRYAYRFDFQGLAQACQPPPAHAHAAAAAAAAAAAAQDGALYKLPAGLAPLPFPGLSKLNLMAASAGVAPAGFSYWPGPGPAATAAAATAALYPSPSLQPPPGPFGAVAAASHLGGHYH
In short: (§1)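 Beads coated with glutathione captured GST-fused human transcription factors that had been expressed in yeast, and the factors were then given DNA barcodes and pooled with a tag-only sample. The pools were incubated with 200 nmole of a random double-stranded 16-mer DNA library in Tris/NaCl/DTT/glycerol buffer for 30 min at room temperature, washed, crosslinked with 0.1% formaldehyde and proximity-ligated with BsaI/T4 ligase at 37 °C for 1 h. PCR amplification and Illumina NextSeq500 sequencing came last. Binding signal is each hexamer's read frequency for a factor divided by its frequency for the tag-only sample.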

[2] = biological target: ETV5 (Homo sapiens, UniProt P41161 1-510)
In short: as §1

[3] = biological target: T2, SPIC (Homo sapiens, UniProt Q8N5J4 1-248)
T2 sequence: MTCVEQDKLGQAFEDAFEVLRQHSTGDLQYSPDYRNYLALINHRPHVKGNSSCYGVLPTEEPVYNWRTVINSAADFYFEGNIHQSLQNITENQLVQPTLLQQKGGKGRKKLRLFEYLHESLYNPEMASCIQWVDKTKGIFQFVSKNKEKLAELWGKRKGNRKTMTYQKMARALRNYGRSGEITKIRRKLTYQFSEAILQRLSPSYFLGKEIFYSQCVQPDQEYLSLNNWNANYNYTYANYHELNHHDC
In short: as §1

[4] = biological target: ELF4 (Homo sapiens, UniProt Q99607 1-663)
In short: as §1

[5] = biological target: T3, ELK4 (Homo sapiens, UniProt P28324-2 1-405)
T3 sequence: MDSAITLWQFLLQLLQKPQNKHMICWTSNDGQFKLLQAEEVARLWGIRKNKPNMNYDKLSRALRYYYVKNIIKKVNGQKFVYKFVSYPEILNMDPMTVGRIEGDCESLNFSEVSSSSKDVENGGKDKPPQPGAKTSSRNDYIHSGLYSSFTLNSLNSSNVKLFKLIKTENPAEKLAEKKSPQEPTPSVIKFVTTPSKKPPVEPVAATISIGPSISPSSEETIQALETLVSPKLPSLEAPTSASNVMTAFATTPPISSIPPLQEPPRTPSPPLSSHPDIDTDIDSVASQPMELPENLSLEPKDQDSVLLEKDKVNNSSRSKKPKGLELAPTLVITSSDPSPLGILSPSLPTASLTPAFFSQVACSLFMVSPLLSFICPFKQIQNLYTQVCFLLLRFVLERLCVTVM
In short: as §1

[6] = biological target: T4, ETV2 (Homo sapiens, UniProt O00321 1-342)
T4 sequence: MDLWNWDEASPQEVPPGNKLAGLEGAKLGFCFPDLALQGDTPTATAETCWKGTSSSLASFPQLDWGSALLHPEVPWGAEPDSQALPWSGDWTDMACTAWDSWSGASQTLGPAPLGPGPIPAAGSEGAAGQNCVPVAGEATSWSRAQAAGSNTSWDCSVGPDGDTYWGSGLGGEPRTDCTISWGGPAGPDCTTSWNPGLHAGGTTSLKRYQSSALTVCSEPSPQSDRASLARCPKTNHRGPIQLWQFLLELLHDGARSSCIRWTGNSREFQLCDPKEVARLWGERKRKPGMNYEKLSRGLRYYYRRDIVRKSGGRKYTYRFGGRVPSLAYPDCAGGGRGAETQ
In short: as §1

[7] = biological target: T5, ELF3 (Homo sapiens, UniProt P78545 1-371)
T5 sequence: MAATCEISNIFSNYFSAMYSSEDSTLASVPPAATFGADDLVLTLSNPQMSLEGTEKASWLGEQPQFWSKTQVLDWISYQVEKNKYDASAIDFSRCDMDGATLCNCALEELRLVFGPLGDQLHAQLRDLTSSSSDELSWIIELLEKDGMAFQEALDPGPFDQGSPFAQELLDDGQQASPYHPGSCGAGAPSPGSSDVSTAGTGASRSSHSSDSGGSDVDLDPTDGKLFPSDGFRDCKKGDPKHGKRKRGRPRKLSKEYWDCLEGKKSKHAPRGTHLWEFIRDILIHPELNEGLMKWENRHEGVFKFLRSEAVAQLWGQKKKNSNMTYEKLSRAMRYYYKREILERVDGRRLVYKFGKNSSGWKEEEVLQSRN
In short: as §1

[8] = biological target: CRX (Homo sapiens, UniProt O43186 1-299)
In short: as §1

[9] = biological target: ETV1 (Homo sapiens, UniProt P50549 1-477)
In short: as §1

[10] = biological target: T6, ERF (Homo sapiens, UniProt P50548 1-548)
T6 sequence: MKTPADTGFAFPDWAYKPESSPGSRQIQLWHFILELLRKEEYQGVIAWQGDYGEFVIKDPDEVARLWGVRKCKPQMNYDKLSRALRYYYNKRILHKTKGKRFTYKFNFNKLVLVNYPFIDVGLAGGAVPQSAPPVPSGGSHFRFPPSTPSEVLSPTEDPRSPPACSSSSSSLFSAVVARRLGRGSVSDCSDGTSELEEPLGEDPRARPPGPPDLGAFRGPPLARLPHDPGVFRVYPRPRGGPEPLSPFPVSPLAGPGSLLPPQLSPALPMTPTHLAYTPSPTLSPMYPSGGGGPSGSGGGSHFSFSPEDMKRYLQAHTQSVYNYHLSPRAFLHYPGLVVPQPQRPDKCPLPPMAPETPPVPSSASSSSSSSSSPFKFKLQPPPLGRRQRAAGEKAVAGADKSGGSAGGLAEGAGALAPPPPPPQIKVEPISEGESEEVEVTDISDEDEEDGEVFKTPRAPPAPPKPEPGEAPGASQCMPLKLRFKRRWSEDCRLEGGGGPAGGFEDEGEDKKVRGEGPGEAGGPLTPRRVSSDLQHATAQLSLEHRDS
In short: as §1

[11] = biological target: T7, ETV3L (Homo sapiens, UniProt Q6ZN32 1-361)
T7 sequence: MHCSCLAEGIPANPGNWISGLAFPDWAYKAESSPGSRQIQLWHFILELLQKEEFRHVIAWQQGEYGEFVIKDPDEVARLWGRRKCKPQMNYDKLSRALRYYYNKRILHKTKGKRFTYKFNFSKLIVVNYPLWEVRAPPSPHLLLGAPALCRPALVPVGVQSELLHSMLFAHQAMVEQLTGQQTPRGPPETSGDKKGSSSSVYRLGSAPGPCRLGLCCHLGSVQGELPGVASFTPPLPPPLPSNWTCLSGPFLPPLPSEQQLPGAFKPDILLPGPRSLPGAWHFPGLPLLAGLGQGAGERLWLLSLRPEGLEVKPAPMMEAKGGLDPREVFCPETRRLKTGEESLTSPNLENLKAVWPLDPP
In short: as §1

[12] = biological target: T8, ETS2 (Homo sapiens, UniProt P15036 1-469)
T8 sequence: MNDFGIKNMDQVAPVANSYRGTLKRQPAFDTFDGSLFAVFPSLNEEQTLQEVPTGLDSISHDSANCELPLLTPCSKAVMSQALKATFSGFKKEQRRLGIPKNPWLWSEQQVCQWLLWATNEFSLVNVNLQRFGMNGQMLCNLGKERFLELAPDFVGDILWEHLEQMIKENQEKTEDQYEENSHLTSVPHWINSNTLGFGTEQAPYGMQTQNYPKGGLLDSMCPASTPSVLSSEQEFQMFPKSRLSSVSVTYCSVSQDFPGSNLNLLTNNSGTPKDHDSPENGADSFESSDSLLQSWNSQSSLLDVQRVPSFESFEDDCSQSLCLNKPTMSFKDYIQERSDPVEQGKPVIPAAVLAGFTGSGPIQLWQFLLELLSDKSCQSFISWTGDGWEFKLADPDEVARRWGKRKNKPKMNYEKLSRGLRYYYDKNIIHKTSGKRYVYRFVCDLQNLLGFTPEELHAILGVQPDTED
In short: as §1

[13] = biological target: T9, SPDEF (Homo sapiens, UniProt O95238 1-335)
T9 sequence: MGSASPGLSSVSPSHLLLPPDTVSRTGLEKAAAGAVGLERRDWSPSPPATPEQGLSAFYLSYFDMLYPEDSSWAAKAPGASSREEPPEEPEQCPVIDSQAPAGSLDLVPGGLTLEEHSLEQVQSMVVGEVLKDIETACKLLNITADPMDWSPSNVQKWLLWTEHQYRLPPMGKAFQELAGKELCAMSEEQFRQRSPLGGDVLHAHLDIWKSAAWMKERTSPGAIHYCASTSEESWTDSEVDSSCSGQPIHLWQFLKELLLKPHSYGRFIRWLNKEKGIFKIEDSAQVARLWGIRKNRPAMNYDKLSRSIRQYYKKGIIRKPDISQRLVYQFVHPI
In short: as §1

[14] = biological target: T10, ETV7 (Homo sapiens, UniProt Q9Y603 1-341)
T10 sequence: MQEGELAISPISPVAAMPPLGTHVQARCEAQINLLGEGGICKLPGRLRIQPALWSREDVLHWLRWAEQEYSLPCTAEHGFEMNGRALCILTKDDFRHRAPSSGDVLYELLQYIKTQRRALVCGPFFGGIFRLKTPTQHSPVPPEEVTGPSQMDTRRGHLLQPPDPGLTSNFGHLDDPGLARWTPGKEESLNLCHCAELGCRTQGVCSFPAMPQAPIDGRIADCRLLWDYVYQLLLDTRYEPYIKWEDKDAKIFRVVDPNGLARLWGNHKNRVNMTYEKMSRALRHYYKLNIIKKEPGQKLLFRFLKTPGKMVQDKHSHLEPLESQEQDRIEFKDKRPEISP
In short: as §1

[15] = biological target: T11, ELF5 (Homo sapiens, UniProt Q9UKW6-2 1-255)
T11 sequence: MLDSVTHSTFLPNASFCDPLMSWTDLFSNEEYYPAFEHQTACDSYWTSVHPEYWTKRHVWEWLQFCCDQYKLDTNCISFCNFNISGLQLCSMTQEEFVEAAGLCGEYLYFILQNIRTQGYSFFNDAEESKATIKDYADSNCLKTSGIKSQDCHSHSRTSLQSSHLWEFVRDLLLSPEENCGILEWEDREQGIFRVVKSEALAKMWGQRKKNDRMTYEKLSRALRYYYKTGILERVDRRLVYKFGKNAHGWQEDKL
In short: as §1

[16] = biological target: T12, ETV3 (Homo sapiens, UniProt P41162-2 1-143)
T12 sequence: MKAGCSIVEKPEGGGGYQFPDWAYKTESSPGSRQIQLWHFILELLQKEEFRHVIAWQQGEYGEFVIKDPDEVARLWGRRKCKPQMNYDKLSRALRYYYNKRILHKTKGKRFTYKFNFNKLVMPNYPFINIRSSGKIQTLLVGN
In short: as §1

[17] = biological target: ETV6 (Homo sapiens, UniProt P41212 1-452)
In short: as §1

Sequence of ETV6 (P41212 whole entry): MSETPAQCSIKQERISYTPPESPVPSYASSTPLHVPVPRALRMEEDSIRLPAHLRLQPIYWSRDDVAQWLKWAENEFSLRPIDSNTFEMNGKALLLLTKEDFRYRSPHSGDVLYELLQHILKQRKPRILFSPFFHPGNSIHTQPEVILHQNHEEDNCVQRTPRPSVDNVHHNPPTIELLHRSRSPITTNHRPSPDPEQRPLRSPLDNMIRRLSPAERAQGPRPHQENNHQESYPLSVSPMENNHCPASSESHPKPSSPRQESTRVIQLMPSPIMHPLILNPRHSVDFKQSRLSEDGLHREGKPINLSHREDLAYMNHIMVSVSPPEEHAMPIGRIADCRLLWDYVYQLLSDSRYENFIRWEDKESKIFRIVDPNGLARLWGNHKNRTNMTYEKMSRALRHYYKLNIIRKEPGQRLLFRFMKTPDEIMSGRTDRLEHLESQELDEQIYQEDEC
Sequence of ETV1 (P50549 whole entry): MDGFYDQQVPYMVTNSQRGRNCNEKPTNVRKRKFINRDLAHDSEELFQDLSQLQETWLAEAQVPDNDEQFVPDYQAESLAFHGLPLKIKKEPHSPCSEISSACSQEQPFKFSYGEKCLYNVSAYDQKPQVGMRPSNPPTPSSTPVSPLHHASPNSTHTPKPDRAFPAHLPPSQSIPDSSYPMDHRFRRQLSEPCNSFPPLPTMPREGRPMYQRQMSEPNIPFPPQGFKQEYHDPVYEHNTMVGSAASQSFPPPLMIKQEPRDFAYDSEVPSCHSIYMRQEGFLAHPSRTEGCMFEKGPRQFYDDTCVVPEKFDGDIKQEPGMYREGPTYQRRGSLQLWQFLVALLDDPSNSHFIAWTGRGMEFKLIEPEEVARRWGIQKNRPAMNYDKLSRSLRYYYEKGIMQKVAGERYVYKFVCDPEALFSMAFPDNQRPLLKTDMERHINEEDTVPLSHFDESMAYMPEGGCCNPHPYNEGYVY
Sequence of ELF4 (Q99607 whole entry): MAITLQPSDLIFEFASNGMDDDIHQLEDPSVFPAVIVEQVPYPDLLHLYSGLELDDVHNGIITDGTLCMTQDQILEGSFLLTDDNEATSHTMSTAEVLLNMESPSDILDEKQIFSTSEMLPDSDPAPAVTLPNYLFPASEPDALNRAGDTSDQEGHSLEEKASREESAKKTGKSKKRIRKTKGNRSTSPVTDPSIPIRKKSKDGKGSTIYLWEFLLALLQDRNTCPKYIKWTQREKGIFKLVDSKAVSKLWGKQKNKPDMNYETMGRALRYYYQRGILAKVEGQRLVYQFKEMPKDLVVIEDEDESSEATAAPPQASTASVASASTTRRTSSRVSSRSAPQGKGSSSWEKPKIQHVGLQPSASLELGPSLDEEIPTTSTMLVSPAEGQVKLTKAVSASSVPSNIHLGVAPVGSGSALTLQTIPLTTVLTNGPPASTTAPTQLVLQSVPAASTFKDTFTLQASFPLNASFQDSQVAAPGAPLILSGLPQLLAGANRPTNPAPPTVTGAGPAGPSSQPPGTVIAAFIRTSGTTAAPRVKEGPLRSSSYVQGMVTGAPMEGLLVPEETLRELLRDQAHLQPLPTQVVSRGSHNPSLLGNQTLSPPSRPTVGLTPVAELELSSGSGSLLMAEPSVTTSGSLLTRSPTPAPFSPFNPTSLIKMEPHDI
Sequence of ETV5 (P41161 whole entry): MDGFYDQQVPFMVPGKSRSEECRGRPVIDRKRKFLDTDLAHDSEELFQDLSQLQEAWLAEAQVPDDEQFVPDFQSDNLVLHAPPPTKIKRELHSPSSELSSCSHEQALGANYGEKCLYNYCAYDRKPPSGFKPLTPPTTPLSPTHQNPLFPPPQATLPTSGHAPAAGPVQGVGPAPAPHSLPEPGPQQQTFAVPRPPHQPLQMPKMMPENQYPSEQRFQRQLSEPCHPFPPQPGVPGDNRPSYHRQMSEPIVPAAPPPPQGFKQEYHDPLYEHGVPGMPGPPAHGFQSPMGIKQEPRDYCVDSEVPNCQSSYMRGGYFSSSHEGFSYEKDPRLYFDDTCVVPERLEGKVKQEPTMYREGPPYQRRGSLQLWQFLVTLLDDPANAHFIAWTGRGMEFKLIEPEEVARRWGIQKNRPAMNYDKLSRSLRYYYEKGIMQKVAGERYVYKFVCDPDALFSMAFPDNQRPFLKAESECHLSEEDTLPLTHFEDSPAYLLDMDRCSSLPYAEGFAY
Sequence of CRX (O43186 whole entry): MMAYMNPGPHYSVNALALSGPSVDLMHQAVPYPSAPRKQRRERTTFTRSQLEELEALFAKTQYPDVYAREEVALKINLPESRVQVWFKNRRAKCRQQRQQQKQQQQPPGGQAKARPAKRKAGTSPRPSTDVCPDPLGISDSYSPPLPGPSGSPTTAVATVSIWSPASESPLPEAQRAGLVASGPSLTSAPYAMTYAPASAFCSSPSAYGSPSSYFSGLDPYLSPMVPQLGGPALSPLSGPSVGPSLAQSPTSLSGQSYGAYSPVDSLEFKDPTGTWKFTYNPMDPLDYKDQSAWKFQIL

Row | Sequence | binding signal [1] | binding signal [2] | binding signal [3] | binding signal [4] | binding signal [5] | binding signal [6] | binding signal [7] | binding signal [8] | binding signal [9] | binding signal [10] | binding signal [11] | binding signal [12] | binding signal [13] | binding signal [14] | binding signal [15] | binding signal [16] | binding signal [17]
1 | AAGTCA | 1.17 fold enrichment (6-mer frequency, TF over GST control) | 1.23 fold enrichment (6-mer frequency, TF over GST control) | 1.1 fold enrichment (6-mer frequency, TF over GST control) | 1.22 fold enrichment (6-mer frequency, TF over GST control) | 1.18 fold enrichment (6-mer frequency, TF over GST control) | 1.21 fold enrichment (6-mer frequency, TF over GST control) | 1.21 fold enrichment (6-mer frequency, TF over GST control) | 1.03 fold enrichment (6-mer frequency, TF over GST control) | 1.3 fold enrichment (6-mer frequency, TF over GST control) | 1.2 fold enrichment (6-mer frequency, TF over GST control) | 1.19 fold enrichment (6-mer frequency, TF over GST control) | 1.21 fold enrichment (6-mer frequency, TF over GST control) | 1.18 fold enrichment (6-mer frequency, TF over GST control) | 1.24 fold enrichment (6-mer frequency, TF over GST control) | 1.21 fold enrichment (6-mer frequency, TF over GST control) | 1.15 fold enrichment (6-mer frequency, TF over GST control) | 1.26 fold enrichment (6-mer frequency, TF over GST control)
2 | GCGACC | 1.19 fold enrichment (6-mer frequency, TF over GST control) | 1.09 fold enrichment (6-mer frequency, TF over GST control) | 1.2 fold enrichment (6-mer frequency, TF over GST control) | 1.25 fold enrichment (6-mer frequency, TF over GST control) | 1.03 fold enrichment (6-mer frequency, TF over GST control) | 1.26 fold enrichment (6-mer frequency, TF over GST control) | 1.08 fold enrichment (6-mer frequency, TF over GST control) | – | 1.06 fold enrichment (6-mer frequency, TF over GST control) | 1.13 fold enrichment (6-mer frequency, TF over GST control) | 1.14 fold enrichment (6-mer frequency, TF over GST control) | 1.19 fold enrichment (6-mer frequency, TF over GST control) | 1.14 fold enrichment (6-mer frequency, TF over GST control) | 1.06 fold enrichment (6-mer frequency, TF over GST control) | 1.1 fold enrichment (6-mer frequency, TF over GST control) | 1.1 fold enrichment (6-mer frequency, TF over GST control) | 1.08 fold enrichment (6-mer frequency, TF over GST control)

Source: PMC7862700, “An all-to-all approach to the identification of sequence-specific readers for epigenetic DNA modifications on cytosine”
